From PubChem BioAssay (NCATS)
Values joined by “and” are separate entries in the source; they are usually repeats but may differ in a detail not shown here. Identical values can stand only once. Results filed as inconclusive are left out. Active and inactive are the calls of the source. Unless noted, the call rests on the fitted dose curve; in most records, active means well fitted curve in the direction sought with a large enough effect; inconclusive means small, poorly fitted or top-dose-only effect, or another doubt; inactive means no such curve, though single readings can be large; an effect the other way counts as inactive or inconclusive.

Tests used:
[1] = Cell Viability - SH-SY5Y (AID 544); conditions: SH-SY5Y neuroblastoma cell viability; viability change, negative = cytotoxic: at 92.2 µM (top of the series);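 further: cells exposed to compound for 40 hours; nearly all actives have a fitted effect of over 55% in size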; further: potency means the concentration at half of the fitted maximal effect;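 on viability change, negative = cytotoxic: 0% = DMSO alone and -100% = 100 µM tamoxifen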
How it was run: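 Cytotoxicity is scored as a concentration-dependent fall in intracellular ATP in human SH-SY5Y cells treated 40 hr in complete culture medium. Potency is expressed as AC50 from a Hill equation fit.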

[2] = Cell Viability - Mesenchymal (AID 546);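 further: cells exposed to compound for 40 hours before reading; 0% = DMSO only and -100% = 100 µM tamoxifen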
How it was run: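 Normal human renal glomerulus-derived kidney mesenchymal cells, 1000 per well in complete medium, were treated with compounds for 40 hr at 37 °C. Viability was read as intracellular ATP by CellTiter-Glo luminescence; AC50 values came from Hill-equation fits of qHTS concentration-response data.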

[3] = Cellular Toxicity (caspase-3) HUV-EC-C (AID 656);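 further: 0% = DMSO basal and 100% = 100 µM tamoxifen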
How it was run: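 Luminescent Caspase-Glo 3/7 readout after 16 h, 37 °C compound exposure of HUV-EC-C endothelial cells, 1000 per well, complete medium. AC50 derived by Hill fitting, with DMSO as baseline and 100 uM tamoxifen as full activation.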

[4] = Cellular Toxicity (caspase-3) SHSY5Y (AID 657)
How it was run: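 Luminescent Caspase-Glo 3/7 read-out, 1 hr room temperature, follows 16 hours of compound treatment of SH-SY5Y cells at 37 °C. Normalization: DMSO basal, 10 uM staurosporine as 100%; AC50 values from Hill-equation concentration-response fits.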

[5] = Cellular Toxicity (caspase-3) Mesangial (AID 660);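 further: combined caspase 3 and 7 activity read by Caspase-Glo luminescence; cells exposed to compound for 16 h before the caspase read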
How it was run: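 Concentration-response qHTS: compound-induced rise in caspase 3/7 luminescence in human mesangial cells after 16 h, normalized to DMSO and 100 uM tamoxifen controls.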

[6] = biological target: Cytochrome P450 3A4 (Homo sapiens) (UniProt P08684); test: qHTS Assay for Inhibitors and Substrates of Cytochrome P450 3A4 (AID 884); further: on the % scale 0 is the no-effect control and ±100 the full control effect; nearly all actives have a fitted effect of over 50% in size
How it was run: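 20 nM human CYP3A4 with 25 uM Luciferin-PPXE (at KM) in 200 mM KPO4, preincubated 10 min with compound; NADPH regeneration started a 60 min RT reaction. Luciferin detected by luminescence, normalized to 57 uM ketoconazole as full inhibition.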

[7] = MultiTox-Fluor Cytotoxicity Assay - LYMP1-001 - Live Cells (AID 947);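 further: 0% = DMSO only and full inhibition = tetraoctylammonium bromide control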
[8] = Cell Viability - LYMP1-002 - Assay at 16 hr (AID 948);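 further: 0% = DMSO alone and full effect = 92 µM tetraoctylammonium bromide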
How it was run: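 ATP luminescence (CellTiter-Glo) was measured after 16 hr compound exposure at 37 C of 2500 lymphoblastoid LYMP1-002 cells per well. Concentration-response curves were fitted with the Hill equation to give AC50.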

[9] = MultiTox-Fluor Cytotoxicity Assay - LYMP1-002 - Live Cells (AID 955); further: on the % scale 0 is the no-effect control and ±100 the full control effect
How it was run: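 Cytotoxicity in the human lymphoblastoid line LYMP1-002 is measured as loss of live-cell protease activity after 16 h treatment in complete culture medium. AC50 is derived from Hill-equation fits of qHTS concentration-response data.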

[10] = Cell Viability - LYMP2-017 (AID 972); further: on the % scale 0 is the no-effect control and ±100 the full control effect; nearly all actives have a fitted effect of over 55% in size
How it was run: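 Steps: plate 2500 lymphoblastoid cells per well; incubate 5 hr at 37 C; add compound across a concentration series and incubate 24 hr at 37 C; add CellTiter-Glo and read luminescence after 30 min at room temperature; fit Hill curves for AC50.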

[11] = Cell Viability - LYMP2-023 (AID 975);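 further: cellular ATP measured by luciferase luminescence as viability proxy; plate controls were DMSO only for no effect and 92 µM tetraoctylammonium bromide control for full effect; nearly all actives have a fitted effect of over 55% in size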
How it was run: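 Concentration-dependent drop in intracellular ATP measures acute cytotoxicity in a human lymphoblastoid line treated for 24 hours in complete culture medium. AC50 values are taken from Hill-equation fits of qHTS data.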

[12] = Cell Viability - LYMP2-002 (AID 977);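 further: plate controls were DMSO only for no effect and 92 µM tetraoctylammonium bromide for full effect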
How it was run: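 Luminescent ATP readout (CellTiter-Glo, 30 min room temperature) after 24 h compound exposure at 37 C of a human lymphoblastoid line, 2500 cells/well. AC50 values derived by standard Hill fitting of qHTS concentration-response data.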

[13] = qHTS assay for small molecule disruptors of the mitochondrial membrane potential - 1 hr assay (AID 651754; calls by dose curve; further: on the % scale 0 is the no-effect control and ±100 the full control effect; nearly all actives have a fitted effect of over 35% in size)
How it was run: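 Steps: seed HepG2 cells and let attach overnight; pin-transfer compound or vehicle; incubate 1 hr at 37C; add Mito-MPS dye for 30 min; read two-channel fluorescence for monomer and aggregate forms.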

[14] = qHTS assay for small molecule disruptors of the mitochondrial membrane potential - 5 hr assay (AID 651755; calls by dose curve; further: on the % scale 0 is the no-effect control and ±100 the full control effect; nearly all actives have a fitted effect of over 40% in size)
How it was run: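 HepG2 cells, attached overnight at 37C, were exposed to compound or DMSO for 5 hr at 37C, 5% CO2. Mito-MPS dye was then added for 30 min, and fluorescence read at 490/535 nm (monomers) and 540/590 nm (aggregates).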

[15] = biological target: Tumor necrosis factor (Homo sapiens) (UniProt P01375); test: qHTS assay to identify small molecules that stimulate Tumor Necrosis Factor-alpha (TNF-alpha) secretion (AID 651757; active means well fitted curve in the direction sought with a large enough effect in the signal ratio; the % refers to the signal ratio; further: 0% is about no effect)
How it was run: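 Secreted TNF-alpha from compound-treated THP-1 cells (17 hrs, 37 C) was quantified with a homogeneous time-resolved fluorescence antibody assay.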

[16] = qHTS assay for environmental chemicals that activate the Aryl hydrocarbon Receptor (AhR) signaling pathway (AID 651777); conditions: 1A2-DRE human hepatoma cells, luciferase, 24 h; activation: active compounds read high; further: % of control where 0% means no effect; nearly all actives have a fitted effect of over 15% in size
How it was run: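 Human hepatoma 1A2-DRE cells, stably carrying a dioxin response element and CYP1A2 promoter driving luciferase, were exposed to compounds for 24 hr at 37 C and 5% CO2. Luciferase signal was then read after 30 min One-Glo at room temperature.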

[17] = biological target: Nuclear receptor ROR-gamma (Homo sapiens) (UniProt P51449); test: qHTS assay for small molecule antagonists of the retinoid-related orphan receptor gamma (ROR-gamma) signaling pathway (AID 651802);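 further: CHO cells with doxycycline-induced ROR-gamma expression; luciferase reporter luminescence driven by ROR response element; on the % scale 0 is the no-effect control and ±100 the full control effect; nearly all actives have a fitted effect of over 60% in size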
How it was run: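 Antagonism is scored as a fall in luminescence from a RORE-luciferase reporter in CHO cells expressing ROR under a TET-inducible promoter, measured 16hr after doxycycline induction in the presence of compound.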

[18] = biological target: Nuclear receptor subfamily 1 group I member 2 (Rattus norvegicus) (UniProt Q9R1A7); test: qHTS assay for small molecule activators of the rat pregnane X receptor (rPXR) signaling pathway (AID 651751; call rule not given here; further: 0% is about no effect); conditions: rPXR reporter cells, luciferase (One-Glo), 24 h
[19] = Cellular Toxicity (caspase-3) H-4-II-E (AID 663); conditions: Potency: caspase-3 activation;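 further: cells exposed to compound for 16 hr before readout; 0% = DMSO basal and 100% = 100 µM tamoxifen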
How it was run: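 Luminescence from caspase-cleaved aminoluciferin substrate, read 20 min after reagent addition, reports caspase 3/7 activation in rat H-4-II-E cells after 16 hr compound exposure. Normalized to DMSO (basal) and 100 uM tamoxifen (100%); AC50 from Hill fits.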

[20] = Cell Viability - LYMP2-005 (AID 967);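 further: plate controls were DMSO only for no effect and 92 µM tetraoctylammonium bromide control for full effect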
How it was run: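 LYMP2-005 human lymphoblastoid cells (2500/well) were treated with compounds for 24 h at 37 C. Intracellular ATP was then measured by CellTiter-Glo luminescence after 30 min at room temperature. AC50 values came from Hill-equation fits of qHTS concentration-response data.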

Nuclear receptor subfamily 1 group I member 2 (Rattus norvegicus), sequence (Q9R1A7 whole entry, looked up): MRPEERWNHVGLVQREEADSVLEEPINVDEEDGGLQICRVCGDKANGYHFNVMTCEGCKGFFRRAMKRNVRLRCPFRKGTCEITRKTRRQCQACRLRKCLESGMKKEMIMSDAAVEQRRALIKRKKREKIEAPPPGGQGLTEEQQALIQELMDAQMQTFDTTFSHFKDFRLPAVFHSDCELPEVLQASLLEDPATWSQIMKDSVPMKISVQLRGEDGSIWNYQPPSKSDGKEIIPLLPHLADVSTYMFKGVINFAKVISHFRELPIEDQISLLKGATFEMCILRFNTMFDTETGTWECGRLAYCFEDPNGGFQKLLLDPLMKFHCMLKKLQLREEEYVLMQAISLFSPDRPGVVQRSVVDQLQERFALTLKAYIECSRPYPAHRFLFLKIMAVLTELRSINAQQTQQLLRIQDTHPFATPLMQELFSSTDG
Tumor necrosis factor (Homo sapiens), sequence (P01375 whole entry, looked up): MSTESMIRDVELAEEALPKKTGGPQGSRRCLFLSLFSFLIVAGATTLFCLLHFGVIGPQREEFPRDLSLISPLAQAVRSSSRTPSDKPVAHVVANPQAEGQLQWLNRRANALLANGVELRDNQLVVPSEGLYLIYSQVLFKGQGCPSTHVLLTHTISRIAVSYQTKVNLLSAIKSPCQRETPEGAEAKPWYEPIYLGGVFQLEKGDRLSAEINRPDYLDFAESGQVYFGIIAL
Cytochrome P450 3A4 (Homo sapiens), sequence (P08684 whole entry, looked up): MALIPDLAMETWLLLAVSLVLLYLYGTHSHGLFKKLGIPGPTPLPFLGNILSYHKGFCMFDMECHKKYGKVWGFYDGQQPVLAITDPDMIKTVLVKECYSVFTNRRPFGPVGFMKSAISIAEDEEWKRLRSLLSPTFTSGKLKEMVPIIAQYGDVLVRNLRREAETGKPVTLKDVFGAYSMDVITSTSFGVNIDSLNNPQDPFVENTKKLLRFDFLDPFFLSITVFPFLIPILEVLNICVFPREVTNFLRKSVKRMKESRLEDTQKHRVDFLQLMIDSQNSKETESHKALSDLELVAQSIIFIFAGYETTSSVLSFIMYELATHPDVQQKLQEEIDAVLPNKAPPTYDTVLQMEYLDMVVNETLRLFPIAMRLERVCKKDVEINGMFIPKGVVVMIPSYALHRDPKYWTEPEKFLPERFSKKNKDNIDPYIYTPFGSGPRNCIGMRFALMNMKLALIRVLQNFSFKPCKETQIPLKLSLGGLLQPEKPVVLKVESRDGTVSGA
Nuclear receptor ROR-gamma (Homo sapiens), sequence (P51449 whole entry, looked up): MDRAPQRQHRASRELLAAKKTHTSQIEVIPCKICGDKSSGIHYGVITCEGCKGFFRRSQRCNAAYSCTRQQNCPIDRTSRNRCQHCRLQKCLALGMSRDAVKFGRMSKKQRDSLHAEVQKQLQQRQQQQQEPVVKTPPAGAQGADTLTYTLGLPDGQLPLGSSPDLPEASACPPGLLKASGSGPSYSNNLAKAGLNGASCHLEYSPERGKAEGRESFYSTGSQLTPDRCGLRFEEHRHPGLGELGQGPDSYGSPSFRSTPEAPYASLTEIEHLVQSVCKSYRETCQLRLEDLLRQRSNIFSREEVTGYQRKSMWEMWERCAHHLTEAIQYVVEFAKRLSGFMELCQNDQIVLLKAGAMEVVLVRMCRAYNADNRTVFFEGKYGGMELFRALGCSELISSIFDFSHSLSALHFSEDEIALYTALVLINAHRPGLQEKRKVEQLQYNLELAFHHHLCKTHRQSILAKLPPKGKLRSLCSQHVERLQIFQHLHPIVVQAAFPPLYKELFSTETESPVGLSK

ClCCOCCCl
inactive: Potency [1] | Potency [2] | outcome [3] | outcome [4] | outcome [5] | Potency [6] | outcome [7] | outcome [8] | outcome [9] | Potency [10] | Potency [11] | Potency [12] | Potency [13] | Potency [14] | outcome [15] | activation [16] -0.172% | Potency [17] | max response [18] -1.5%

BrCCc1ccccc1
inactive: Potency [1] | Potency [2] | outcome [3] | outcome [4] | outcome [5] | Potency [6] | outcome [7] | outcome [8] | Potency [11] | Potency [12] | Potency [13] | Potency [14] | outcome [15] | activation [16] -0.177% | Potency [17] | max response [18] -6.29%

Brc1cccc(-c2ccccc2)c1
inactive: Potency [1] | Potency [2] | outcome [4] | outcome [5] | Potency [19] | Potency [6] | outcome [7] | outcome [8] | outcome [9] | Potency [20] | Potency [10] | Potency [11] | Potency [12] | Potency [13] | Potency [14] | outcome [15] | activation [16] -0.116% | Potency [17] | max response [18] 2.39%

O=C(O)CCl
inactive: Potency [1] | Potency [2] | outcome [3] | outcome [4] | outcome [5] | Potency [19] | Potency [6] | outcome [7] | outcome [8] | outcome [9] | Potency [20] | Potency [10] | Potency [11] | Potency [12] | Potency [13] | Potency [14] | outcome [15] | Potency [17] | max response [18] 9.97%

c1ccc2c(c1)CCNC2
inactive: Potency [1] | Potency [2] | outcome [3] | outcome [4] | outcome [5] | Potency [19] | Potency [6] | outcome [7] | outcome [8] | outcome [9] | Potency [20] | Potency [10] | Potency [11] | Potency [12] | Potency [13] | Potency [14] | outcome [15] | activation [16] -1.3% | Potency [17] | max response [18] -0.393%

Cc1ccc(N)c(N)c1
active: Potency [1] 12.6 µM
inactive: Potency [2] | outcome [3] | outcome [4] | Potency [19] | outcome [8] | outcome [9] | Potency [11] | Potency [17]

CSSC
inactive: Potency [1] | Potency [2] | outcome [5] | Potency [6] | outcome [9] | Potency [20] | Potency [10] | Potency [11] | Potency [12] | outcome [15] | Potency [17] | max response [18] -2.6%

CC(=O)CCC(C)=O
inactive: Potency [1] | Potency [2] | outcome [3] | outcome [5] | Potency [6] | outcome [7] | outcome [8] | Potency [20] | Potency [10] | Potency [11] | Potency [12] | Potency [13] | Potency [14] | outcome [15] | activation [16] 1.06% | max response [18] -1.31%

CC(C)(OOC(C)(C)c1ccccc1)c1ccccc1
inactive: Potency [2] | outcome [3] | outcome [4] | Potency [19] | Potency [6] | outcome [8] | outcome [9] | Potency [20] | Potency [10] | Potency [11] | Potency [12] | Potency [13] | Potency [14] | outcome [15] | activation [16] -0.821% and 0.322% | Potency [17] | max response [18] -3.9% and 4.2%

O=S(=O)(Cl)c1ccccc1
active: viability change, negative = cytotoxic [1] -100%
inactive: Potency [2] | outcome [3] | Potency [19] | Potency [6] | outcome [7] | outcome [8] | outcome [9] | Potency [20] | Potency [10] | Potency [11] | Potency [12] | Potency [14] | outcome [15] | activation [16] 0.182% and 1.5% | max response [18] -0.19% and -2.18%

CC(C)C#N
inactive: Potency [1] | Potency [2] | outcome [3] | outcome [4] | outcome [5] | Potency [6] | outcome [8] | outcome [9] | Potency [20] | Potency [11] | Potency [12] | Potency [13] | Potency [14] | outcome [15] | activation [16] 0.256% | Potency [17] | max response [18] 3.94%

NNC(N)=S
inactive: Potency [1] | Potency [2] | outcome [3] | outcome [4] | Potency [19] | Potency [6] | outcome [7] | outcome [8] | outcome [9] | Potency [20] | Potency [10] | Potency [12] | Potency [13] | Potency [14] | outcome [15] | activation [16] 0.972% | Potency [17] | max response [18] 0.379%

Oc1cc(Cl)ccc1Cl
inactive: Potency [1] | Potency [2] | outcome [3] | outcome [4] | outcome [5] | Potency [19] | outcome [7] | outcome [8] | Potency [20] | Potency [10] | Potency [11] | Potency [12] | Potency [14] | outcome [15] | activation [16] -0.282% and -1.1% | Potency [17] | max response [18] -2.5% and -2.48%

ClC=CCl
inactive: Potency [1] | Potency [2] | outcome [3] | outcome [4] | outcome [5] | Potency [19] | Potency [6] | outcome [7] | outcome [8] | outcome [9] | Potency [10] | Potency [11] | Potency [12] | Potency [13] | Potency [14] | outcome [15] | activation [16] 0.329% | Potency [17] | max response [18] -4.21%

O=[N+]([O-])c1ccc(Cl)cc1
inactive: Potency [1] | Potency [2] | outcome [4] | outcome [5] | Potency [19] | Potency [6] | outcome [7] | outcome [8] | outcome [9] | Potency [20] | Potency [10] | Potency [11] | Potency [12] | Potency [13] | Potency [14] | outcome [15] | activation [16] -0.207% and 4.63% | Potency [17] | max response [18] 5.34% and 1.87%
